Composite z-score and z-score data for 17 compounds are collected here from PubChem BioAssay.

For assay [1], the system named is XIP peptide (Xip251-270) binding. The assay is described as follows: XIP fragment 251-270 binding compounds – biochemical, small-molecule microarray, fluorescence 635/667 nm, 0.1 µg/mL protein, primary screen (AID 1182). The following applies: fluorescent protein binding, 635 nm, higher = more signal, called active from +8 up or from −8 down.
In another assay the test system is XIP peptide (Xip251-270). The assay is described as follows: compounds binding XIP fragment 251-270 – biochemical, small-molecule microarray, fluorescence 635/667 nm, 0.5 µg/mL protein, primary screen (AID 1183). The settings on record: fluorescence 635 nm, higher = more signal.
A short description of assay [2]: blood-stage malaria parasite viability loss – strain 3D7, DAPI fluorescence, 100 nL, primary screen (AID 1184).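 Note: parasites grown inside human red blood cells in medium with human serum.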 The following applies: P. falciparum 3D7 growth, 3 d, higher = more signal.
Assay [3] has as its target Homeobox protein Hox-A13 (Mus musculus) (UniProt Q62424). As to the kind of experiment: disruptors of Hoxa13 oligonucleotide interaction – biochemical, fluorescence polarization, labeled oligonucleotide, primary screen (AID 1185). The following applies: Hoxa13:DNA binding, 15 min, higher = more signal, called active from +8 up or from −8 down.
Assay [4] is described as follows: blockers of DNA damage checkpoint Chk1 activation – imaging, HeLa, hydroxyurea, phospho-Chk1 antibody, percent positive cells, primary screen (AID 1186). The settings on record: hydroxyurea-induced phospho-Chk1 immunofluorescence imaging, higher = more signal.
The nature of assay [5]: blockers of DNA damage checkpoint Chk1 activation – imaging, HeLa, hydroxyurea, phospho-Chk1 nuclear intensity, primary screen (AID 1187). The following applies: hydroxyurea-induced phospho-Chk1 immunofluorescence imaging, higher = more signal.

Active and inactive are the calls of the source. Unless noted, the rule behind the calls is not given here.

Homeobox protein Hox-A13 (Mus musculus), sequence (Q62424 whole entry, looked up): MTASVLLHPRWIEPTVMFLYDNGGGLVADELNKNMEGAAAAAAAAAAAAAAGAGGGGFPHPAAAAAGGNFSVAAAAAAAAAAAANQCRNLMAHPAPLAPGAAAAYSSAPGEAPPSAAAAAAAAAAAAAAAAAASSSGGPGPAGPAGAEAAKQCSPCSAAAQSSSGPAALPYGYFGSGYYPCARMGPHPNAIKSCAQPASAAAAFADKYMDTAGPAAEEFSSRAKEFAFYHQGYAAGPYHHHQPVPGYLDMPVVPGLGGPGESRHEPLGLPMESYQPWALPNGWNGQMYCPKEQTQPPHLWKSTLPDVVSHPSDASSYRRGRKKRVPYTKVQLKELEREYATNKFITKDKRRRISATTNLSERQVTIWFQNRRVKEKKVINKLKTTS

`COCC1=C([C@H](O)CCc2ccccc2)[C@H](CO)n2c(=O)n(-c3ccccc3)c(=O)n2C1`: the composite z-score is 0.625 (inactive) in assay [1] and -0.0859 with XIP peptide (Xip251-270). Further, the z-score is 0.0736 in assay [2], -3.09 (inactive) in assay [3], -0.48 (inactive) in assay [4] and 1.51 (inactive) in assay [5].
Regarding `CCOC(=O)C[C@H]1[C@H](OC(=O)c2cc3ccccc3oc2=O)[C@@H](NC(=O)C2CCCCC2)c2cc(OCCCO)ccc2N1C(=O)Cc1ccc(OC)cc1`, the composite z-score was 0.0512 (inactive) in assay [1] and 0.0439 in the assay with XIP peptide (Xip251-270). Also, the z-score in assay [2] is -0.565; in assay [3], -4.22 (inactive); in assay [4], 0.521 (inactive); in assay [5] it was -0.306 (inactive).
For `CCOC(=O)C1=CC[C@@H](c2ccc(F)cc2)N(S(=O)(=O)c2ccc(C)cc2)[C@H]1c1ccc([N+](=O)[O-])cc1`, the composite z-score is 0.1 (inactive) in assay [1] and 0.559 in the assay with XIP peptide (Xip251-270). Besides, the z-score in assay [2] was -1.8; in assay [3], 0.532 (inactive); in assay [4], 0.355 (inactive); in assay [5], 0.593 (inactive).
For `C[C@H]1C2[C@H](Cc3ccccc3)NC(=O)[C@]23C(=O)NCC(=O)N2CCC[C@H]2C(=O)NC/C=C\C/C=C/C3[C@@H]2O[C@]12C` (some centres not stated), the composite z-score in assay [1] is 0.358 (inactive); in the assay with XIP peptide (Xip251-270), 0.341. Further, the z-score in assay [2] is 0.876; in assay [3], -2.22 (inactive); in assay [4] it was 0.353 (inactive); in assay [5], 0.133 (inactive).
As to `C=CCC(OC(C)=O)[C@@H]1[C@@H](N(Cc2cc3ccccc3o2)C(=O)Cc2ccc(OC)cc2)c2cc(OCCCO)ccc2N1C(=O)Cc1ccc2ccccc2c1` (some centres not stated), the composite z-score is -0.324 (inactive) in assay [1] and -0.375 in the assay with XIP peptide (Xip251-270). The z-score in assay [2] was -2.15; in assay [3], -1.62 (inactive); in assay [4], 0.405 (inactive); in assay [5] it was 0.517 (inactive).
Take `[N-]=[N+]=NCc1ccccc1[C@@H]1OC(c2ccc(OCCCO)cc2)=N[C@]1(Cc1ccccc1)C(=O)NCc1ccccc1`: the composite z-score in assay [1] is 0.362 (inactive); with XIP peptide (Xip251-270) it was 0.573. The z-score in assay [2] is -2.24; in assay [3], 2.8 (inactive); in assay [4] it was -0.306 (inactive); in assay [5], -0.144 (inactive).
In the case of `C#CCN=C(N)N`, the composite z-score in assay [1] is 0.189 (inactive); in the assay on XIP peptide (Xip251-270) it was 0.391. For the same compound, the z-score in assay [2] was -0.624; in assay [3] it was -0.327 (inactive); in assay [4], -0.351 (inactive); in assay [5], -0.447 (inactive).
With `NC(=O)NCC#Cc1ccc2c(c1)[C@]1(C(=O)N2)[C@H](C(=O)Nc2nc3ccccc3s2)[C@H]2C(=O)O[C@H](c3ccccc3)[C@H](c3ccccc3)N2[C@@H]1c1ccc(OCCO)cc1`, the composite z-score in assay [1] is -0.165 (inactive); in the assay with XIP peptide (Xip251-270) it was -0.913. In addition, the z-score in assay [2] is -0.245; in assay [3], 0.217 (inactive); in assay [4], 0.287 (inactive); in assay [5], 0.68 (inactive).
On to `COc1ccc(CCNC(=O)[C@@H]2c3ccccc3C(=O)N(CC34CC5CC(CC(C5)C3)C4)[C@H]2c2ccc(CO)cc2)cc1`, for which the composite z-score in assay [1] is 1.92 (inactive); in the assay on XIP peptide (Xip251-270), 0.55. Also, the z-score is -2.14 in assay [2], -4.4 (inactive) in assay [3], -0.0198 (inactive) in assay [4] and 0.432 (inactive) in assay [5].
On to `C/C=C/CN(C(=O)C#Cc1ccccc1)[C@H](CO[Si](C)(C)C(C)(C)C)c1ccccc1`, for which the values for the composite z-score (in assay [1]; in the assay on XIP peptide (Xip251-270)) were -0.617 (inactive) and -0.109, respectively. Further, the z-score in assay [2] was -2.04; in assay [3], 1.99 (inactive); in assay [4] it was -0.288 (inactive); in assay [5], -0.0994 (inactive).
In the case of `CN1C(=O)[C@]2(CCS(=O)(=O)c3ccccc3)N=C(c3ccc(OCCCO)cc3)O[C@@H]2c2ccccc21`, the values for the composite z-score (in assay [1]; with XIP peptide (Xip251-270)) were 2.2 (inactive) and 0.897, respectively. For the same compound, the z-score in assay [2] is -2.32; in assay [3], -5.03 (inactive); in assay [4] it was -0.122 (inactive); in assay [5] it was 0.271 (inactive).
As for `COC(=O)[C@@]1(Cc2ccccc2)[C@H]2c3cc(C(=O)N4CCCC4)n(Cc4ccc(C(F)(F)F)nc4)c3C[C@H]2CN1C(=O)c1ccccc1`, the composite z-score in assay [1] was -0.0699 (inactive); with XIP peptide (Xip251-270), 0.723. Also, the z-score is -1.11 in assay [2], -3.13 (inactive) in assay [3], -0.0659 (inactive) in assay [4] and 0.114 (inactive) in assay [5].
For the compound `CN1C=C(C(=O)OCCS(C)(=O)=O)C(C(=O)OCCS(C)(=O)=O)=CC(CCCO)=CC1c1ccc(CN2CCCC2)cc1` (configuration not stated), the composite z-score in assay [1] was 0.629 (inactive); in the assay with XIP peptide (Xip251-270), 0.694. Besides, the z-score in assay [2] is -2.24; in assay [3] it was -4.07 (inactive); in assay [4], 0.266 (inactive); in assay [5], -0.0538 (inactive).
In the case of `COCCOC(=O)N1C(=O)[C@@]2(c3cc(C#CC4=CCCCC4)ccc31)[C@H](c1ccc(OCCO)cc1)N1[C@H](c3ccccc3)[C@H](c3ccccc3)OC(=O)[C@H]1[C@@H]2C(=O)N1CCCCCCC1`, the composite z-score in assay [1] was 1.32 (inactive); with XIP peptide (Xip251-270), 0.822. Further, the z-score is -2.06 in assay [2], -15.2 (active) in assay [3], -0.002 (inactive) in assay [4] and 0.437 (inactive) in assay [5].
For the compound `C=CC[C@@]1(C(=O)O)N=C(c2ccc(OCCCO)cc2)O[C@@H]1c1ccccc1CN=[N+]=[N-]`, the composite z-score in assay [1] is -0.207 (inactive); in the assay on XIP peptide (Xip251-270), 0.563. The z-score in assay [2] is -1.34; in assay [3] it was -6.29 (inactive); in assay [4] it was -0.222 (inactive); in assay [5], -0.0145 (inactive).
On to `Cc1ccc(S[C@]2(C(=O)NCC(F)(F)F)CC(=O)N(C3CCCCC3)[C@@H]2c2ccc(CO)cc2)cc1`, for which the results for the composite z-score (in assay [1]; with XIP peptide (Xip251-270)) were 0.23 (inactive) and 0.201, respectively. Besides, the z-score in assay [2] is -0.703; in assay [3] it was -3.04 (inactive); in assay [4], -0.418 (inactive); in assay [5], -0.25 (inactive).
`COc1cc(OC)c(C(O)C2C=CC3C(=O)N(c4ccccc4)C(=O)C3N2Nc2ccccc2F)cc1Br` (configuration not stated): the composite z-score in assay [1] was 0.166 (inactive); in the assay on XIP peptide (Xip251-270), 0.758. The z-score was 1.74 in assay [2], -1.47 (inactive) in assay [3], 0.195 (inactive) in assay [4] and -0.0782 (inactive) in assay [5].
